Screens as filed in PubChem.
An excerpt weighted towards active compounds, which were near 10% of everything screened.
Six1-Eya2 inh – blocks human Six1 binding to Eya2; Q15475+O00167; AID 651725; AlphaScreen GST-Six1/His-Eya2 binding, biochemical; active compounds read low; 360,000 tested, 0.56% active; activity change, % (test concentration not listed); in the data active means activity change below about -65%; inconclusive means mostly about -30% to -63%; further: on the % scale 0 is the no-effect control and ±100 the full control effect
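Six1/Eya2 binding was read as AlphaScreen signal after compounds were pinned into GST-Six1 plus His-tagged Eya2 (5X stock 250/500 nM) in pH 8.0 Tris/NaCl/TCEP buffer, beads added, then incubated 1 h, 37 C, dark.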
CtBP-E1A inh – blocks the CtBP interaction with E1A | AID 651724 | 340,000 tested, 0.49% active | activity change, % (test concentration not listed) | AlphaScreen GST-E1A/His-CtBP binding, 1536-well; active compounds read low; in the data active means activity change below about -65%; inconclusive means mostly about -30% to -63%; further: on the % scale 0 is the no-effect control and ±100 the full control effect
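GST-E1A and His-tagged CtBP (125 nM each as 5X stock) were preincubated with pin-transferred compound for 2 h at 37 °C in the dark, then glutathione donor and nickel acceptor beads were added for 1 h before AlphaScreen reading.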
BAZ2B inh – blocks human BAZ2B. Q9UIF8. 360,000 tested, 4.4% active. Potency, µM (doses to about 114 µM), for the others: at the highest dose activity change, negative = inhibition, usual class: inhibitors. AlphaScreen BAZ2B-H3K14Ac peptide displacement. AID 504333; further: potency means the concentration at half of the fitted maximal effect; on the % scale 0 is the no-effect control and ±100 the full control effect; nearly all actives have a fitted effect of over 60% in size
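Complex of BAZ2B and biotin-H3K14Ac (50 nM apiece) forms over 30 min at RT, then faces library compounds up to 110 uM for another 30 min; AlphaScreen beads added, 20 min dark incubation, luminescence read.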
G9a inh – inhibitors of human histone lysine methyltransferase G9a. Q96KQ7. G9a H3K9 monomethylation, AlphaScreen, 2 h. Potency, µM (series often up to 102 µM), for inactives: at the top dose activity, negative = inhibition, actives largely listed as inhibitors. 350,000 tested, 8.8% active; further: potency means the concentration at half of the fitted maximal effect; on the % scale 0 is the no-effect control and ±100 the full control effect; nearly all actives have a fitted effect of over 75% in size
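Methyltransferase reactions run at room temperature for 2 h (20 nM enzyme, 500 nM biotin-H3K9 peptide, 20 uM SAM) after a 15 min compound preincubation; product detected by AlphaScreen beads and anti-H3K9me1 antibody.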
JMJD2A Tudor inh – blocks the human JMJD2A Tudor domain | AlphaScreen JMJD2A-Tudor / H3K4me3 peptide binding | 390,000 tested, 4.4% active | O75164 | Potency, µM (titrated, usually from 114 µM), without a hit: at the top dose activity change, negative = inhibition, hits mostly inhibitors | AID 504339; further: potency means the concentration at half of the fitted maximal effect; on the % scale 0 is the no-effect control and ±100 the full control effect; nearly all actives have a fitted effect of over 50% in size
HP1b chromo inh – blocks HP1-beta chromodomain binding to methylated histone tails. AlphaScreen HP1-beta / biotin-H3K9me3 peptide binding. Potency, µM (doses to about 114 µM), for the others: at the highest dose activity change, negative = inhibition, hits mostly inhibitors. P83916. 390,000 tested, 0.56% active. AID 540317; further: potency means the concentration at half of the fitted maximal effect; nearly all actives have a fitted effect of over 70% in size
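HP1-beta protein (50 nM final) preincubated 30 min at room temperature with biotinylated H3(1-18)K9me3 peptide (50 nM) in PBS pH 7.4, 0.01% Tween-20, then compound added for 30 min. AlphaScreen streptavidin donor/nickel chelate acceptor beads (10 ug/mL final), 30 min dark, luminescence read.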
* = called active by the depositor; ? = inconclusive; nt = not tested or not shown; [ ] = another dose, or the depositor's remark. Unless noted, the call rests on the fitted dose curve; in most records, active means well fitted inhibition curve with a large enough effect; inconclusive means small, poorly fitted or top-dose-only effect; inactive means no such curve, though single readings can be large or run the other way.

SMILES | Six1-Eya2 inh | CtBP-E1A inh | BAZ2B inh | G9a inh | JMJD2A Tudor inh | HP1b chromo inh
NC(=O)C1CCCN(C(=O)c2ccc(-c3cccc(Cl)c3Cl)o2)C1 (centres undefined) | 1 | -3 | -20% | ? | -22% | -18%
Cc1cn(CC(=O)NCCCN2CCCC2=O)c(=O)[nH]c1=O | 5 | -17 | nt | nt | -11% | 34%
COc1ccc(OC)c(NC(=S)NCc2ccc(S(N)(=O)=O)cc2)c1 | 4 | 0 | 6% | 45µM* | -10% | -18%
COC(=O)c1c(NC(=O)c2ccco2)sc2c1CCN(C(C)C)C2 | -4 | -3 | -25% | 32µM* | -12% | 41%
CCOc1ccccc1NC(=O)Cn1c(=O)n(CCCCC(=O)NCCCOC)c(=O)c2ccccc21 | nt | nt | 79µM* | 44%[59 µM] | 9% | 80%
COc1ccc(NC2c3ccccc3C(=O)N2c2ccccn2)cc1 (centres undefined) | 4 | 3 | 56µM* | ? | -35% | 5%
CC(C)(C)c1cc[n+](-c2[nH]c(=O)sc2/C=N/NC([S-])=Nc2ccccc2)cc1 | 65 | -13 | -31% | 14µM* | -30% | -15%
Cc1ccc(NC(=O)c2[nH]cnc2C(=O)NN)cc1 | -13 | nt | ? | 21% | ? | 46%
COc1ccccc1N1CCN(C(=O)COc2cc(C)ccc2C)CC1 | -4 | -7 | 1% | -10%[59 µM] | 20µM* | ?
CCc1cccc(NC(=O)CCS(=O)(=O)c2ccc(Br)cc2)c1 | -24 | nt | 32µM* | 28µM* | 11µM* | 8.9µM*
CCc1c(C)sc(NC(=O)c2cccs2)c1C#N | -6 | -4 | 3% | 13µM* | -9% | -7%
O=C(CCS(=O)(=O)c1ccccc1)Nc1nc(-c2cccs2)cs1 | -7 | -9 | -28% | 50µM* | -10% | 22%
CCOC(=O)c1c(-c2ccccc2)oc2ccc(O)c(CN3CCCC3)c12 | -1 | -13 | -30% | 45µM* | -11% | 10%
CCCC(=O)N(c1ccc2oc(C)c(C(C)=O)c2c1)S(=O)(=O)c1ccc(C)c([N+](=O)[O-])c1 | -5 | 3 | 5% | -7%[59 µM] | -13% | 34%
COCCN(C(=O)CSc1nc2ccc(OC)cc2[nH]1)c1c(N)n(Cc2ccccc2)c(=O)[nH]c1=O | 2 | 12 | 5% | 20µM* | -21% | 23%
COc1ccc(C(=O)NCC(=O)OCC(=O)c2ccc3ccccc3c2)cc1 | nt | nt | nt | nt | -18%[57.1 µM] | 5%[57 µM]
Cc1ccc(C(=O)Nc2ncccc2O)cc1S(=O)(=O)N1CCCCC1 | -7 | -25 | ? | ? | ? | 16%
Cc1nonc1NC(=O)CSc1cn[nH]n1 | 12 | 4 | -19% | 50µM* | -8% | 18%
COc1ccc(C2C(C(=O)c3ccccc3)N3c4ccccc4C=CC3C2[N+](=O)[O-])cc1 (centres undefined) | -17 | -19 | ? | 35µM* | -23% | -5%
C[C@H](NC(=O)OC(C)(C)C)c1nnc(SCC(=O)c2ccc(Cl)cc2)o1 | -1 | 1 | -5% | -39% | -11% | 26%
O=C(C=Cc1cccnc1)c1ccccc1 | 2 | 0 | nt | nt | -6% | 25%
COc1ccc(-c2csc(N3CCN(C(=O)c4ccco4)CC3)n2)cc1 | -26 | -13 | ? | 45µM* | ? | ?
Cc1ccc(C)c2c(N)c3c(nc12)CCCCC3 (tested in a mixture with another compound) | -12 | -24 | -4% | 45µM* | -4% | 31%
Cc1ccc(-n2cc[nH]c2=S)c(C)c1 | 1 | 6 | -11% | 8.9µM* | -7% | -12%
c1ccc(COc2ccc(OCCN3CCCC3)cc2)cc1 | 1 | -11 | -12% | ? | ? | 1%
SMILES | Six1-Eya2 inh | CtBP-E1A inh | BAZ2B inh | G9a inh | JMJD2A Tudor inh | HP1b chromo inh
Cc1cc(OCC(=O)N2CCCC2)ccc1Cl | 2 | 1 | 5% | -6%[59 µM] | -2%[57.1 µM] | 69%
COC(=O)c1ccccc1NC(=O)CSc1nc(=O)cc(N)n1-c1ccccc1 | nt | nt | -14% | -11%[59 µM] | -32% | 8%
O=c1[nH]c(/C=C/c2ccccc2)c([N+](=O)[O-])c(=O)[nH]1 | ? | 1 | -4% | -45% | -14% | 20%
CC(=O)c1cccc(N2Cc3ccccc3C2=NC(=O)CCl)c1 | 6 | 4 | -35% | 32µM* | 35µM* | 2%
COc1ccc(NC(=O)Nc2sc(=S)n(C)c2C)cc1 | -11 | -7 | -37% | 50µM* | -16% | -22%
CCOC(=O)c1ccccc1NC(=O)CSc1nccn1Cc1ccco1 | nt | nt | -33% | -4%[59 µM] | -25% | 10%[57 µM]
N#CC(C#N)=CC1=C2OC(c3ccccc3)=CC(c3ccccc3)=C2CCC1 | -13 | -20 | ? | ? | 2.2µM* | 2.8µM*
CCC(C)[C@H](NC(=O)N1CCN(C)CC1)C(=O)OC (some centres undefined) | 4 | -7 | 3% | 21% | -11% | 41%
C[C@H]1CN=C(Nc2ccccc2)N1CC1CCC1 | 7 | 3 | -1% | 14% | -9% | 59%
CCOC(=O)c1c(NC(=O)c2ccccc2Cl)sc2c1CCc1ccccc1-2 | 65 | 35 | 25% | 4.5µM* | 8% | 13%
c1ccc(CNCc2nnc(-c3cc4ccccc4[nH]3)o2)cc1 | nt | nt | nt | nt | -12% | nt
O=C(/C=C/c1ccco1)N1CCC(Cc2ccccc2)CC1 | -17 | -9 | 50µM* | 32µM* | 50µM* | -39%
CN(c1ccc(C(=O)N2CCN(Cc3ccccc3)CC2)cc1)S(=O)(=O)c1ccccc1 | -12 | 0 | -11% | -6% | -23% | -14%
CCOC(=O)C1=C(C)N=c2s/c(=C\c3cccc(OCC(=O)O)c3)c(=O)n2C1c1ccccc1OC (centres undefined) | 9 | 0 | 50µM* | 40µM* | ? | -14%
CCN(CC)S(=O)(=O)c1ccc(C(=O)NCCSc2c(-c3ccc(F)cc3)[nH]c3ccccc23)cc1 | nt | nt | -8% | -27%[59 µM] | -21% | 4%
O=C(COc1coc(CN2CCc3ccccc32)cc1=O)N1CCCCC1 | 4 | -8 | -5% | 71µM* | -22% | 9%
CCCN(CCC)c1nc(N)nc(C#N)n1 | nt | nt | nt | nt | 4%[57.1 µM] | 23%[57 µM]
